This is a sample that favours compounds with a hit; in the whole collection about 0.34% have one here.
Epigenetic derep – regulators of epigenetic silencing causing reporter derepression in mouse cells; murine LDR cells, GFP reporter derepression, 30 h; Potency, µM (doses to about 53.9 µM), inactives show top-dose GFP activation, usual class: activators; actives 0.2% (n = 280,000); AID 1865; also: % of control where 0% means no effect; nearly all actives have a fitted effect of over 60% in size
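Murine LDR cells carrying a silenced, genomically integrated CMV-driven GFP reporter were exposed to compound for 30 hours at 37 C. After PBS washes, GFP-positive cells (20–120 um objects) were counted by laser-scanning microplate cytometry.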
Vif-A3G inh – inhibitors of Vif-APOBEC3G interaction | Q9HC16 | HeLa A3G-eYFP + Vif (tagged APOBEC3G with the HIV-1 protein that degrades it), YFP fluorescence, overnight | Potency, µM (titrated, usually from 46.1 µM), for the others: top-dose activity, negative = active, actives largely listed as inhibitors | actives 0.076% (n = 410,000); also: % is scaled to controls: 0 for no effect and ±100 for the full control effect; nearly all actives have a fitted effect of over 60% in size
Target sequence (Q9HC16 whole entry, looked up): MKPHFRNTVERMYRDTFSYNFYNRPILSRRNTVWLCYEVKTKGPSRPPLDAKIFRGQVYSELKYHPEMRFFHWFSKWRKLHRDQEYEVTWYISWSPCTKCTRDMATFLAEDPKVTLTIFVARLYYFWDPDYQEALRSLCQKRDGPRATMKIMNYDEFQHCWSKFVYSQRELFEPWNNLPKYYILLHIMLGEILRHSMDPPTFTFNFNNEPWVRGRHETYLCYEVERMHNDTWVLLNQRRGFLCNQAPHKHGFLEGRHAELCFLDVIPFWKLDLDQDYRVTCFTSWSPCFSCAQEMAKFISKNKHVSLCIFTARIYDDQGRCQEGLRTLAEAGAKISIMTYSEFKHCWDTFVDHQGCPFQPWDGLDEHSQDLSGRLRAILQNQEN
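Read-out is eYFP fluorescence (Ex 488/Em 500-530) from Vif-expressing HeLa A3G-eYFP cells; more signal means A3G escaped Vif-mediated degradation. Cells plated overnight, compound pinned in, incubated overnight at 37 deg C.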
Vif-APOBEC3F blk – blocks the Vif interaction with APOBEC3F. HeLa A3F-eYFP + Vif (tagged APOBEC3F with the HIV-1 protein that degrades it), YFP fluorescence increase. Potency, µM (doses to about 46.1 µM), inactives show at the top dose activity, negative = active. actives 0.2% (n = 390,000); also: % of control where 0% means no effect; nearly all actives have a fitted effect of over 65% in size
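HeLa cells stably expressing Vif plus C-terminally eYFP-tagged A3F were seeded, incubated overnight at 37 deg C, dosed with compound, incubated overnight again at 37 deg C. Yellow fluorescence (Ex 488/Em 500-530) reported blocked Vif-mediated A3F-eYFP degradation.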
* hit, by the source's call; [ ] = another dose, or the depositor's remark. Calls follow the shape of the dose curve; as a rule, active = well fitted curve in the direction sought with a large enough effect; inconclusive = small, poorly fitted or top-dose-only effect, or another doubt; inactive = no such curve, though single readings can be large; an effect the other way counts as inactive or inconclusive. Potency is read from the fitted curve at half-maximal effect.

CCOC(=O)/C=c1\s/c(=C\c2sccc2C)c(=O)n1CC(=O)NCc1ccc(C)cc1 was read as Epigenetic derep 7.94µM*.
`OC1=C(O)c2nc3cc(F)ccc3nc21` gave Epigenetic derep 2.1%, Vif-A3G inh 1.3% and Vif-APOBEC3F blk 4.1%.
Screening CCCCN=C1NN=C(c2ccc3c(c2)OCCO3)CS1 returned Epigenetic derep -4.7%, Vif-A3G inh -7.5% and Vif-APOBEC3F blk -1.7%.
`C=C[C@@H]1CN2CC[C@@H]1C[C@H]2[C@H](O)c1ccnc2ccc(OC)cc12` gave Epigenetic derep 1.1%.
CCn1c(C)c(C)c2cc(C(=O)NCc3ccc(OC)cc3OC)ccc21 was read as Epigenetic derep -0.6%, Vif-A3G inh 2.2% and Vif-APOBEC3F blk -4.9%.
CS(=O)(=O)N1CCN(/[N+]([O-])=N/Oc2ccc([N+](=O)[O-])cc2[N+](=O)[O-])CC1 was read as Vif-A3G inh -9.5%.
Screening COc1ccc2nc(SC)c(C#N)cc2c1 returned Epigenetic derep 2.5%, Vif-A3G inh 1.3% and Vif-APOBEC3F blk -4.3%.
Screening O=[N+]([O-])c1ccccc1S(=O)(=O)Nc1cccc(-c2ccc(N3CCOCC3)nn2)c1 returned Vif-A3G inh -5.5% and Vif-APOBEC3F blk 1.0%.
For COc1cccc(C(=O)Oc2c(CN3CCOCC3)cc(Cl)c3cccnc23)c1 the results were Epigenetic derep 4.47µM*, Vif-A3G inh -7.5% and Vif-APOBEC3F blk -4.2%.
For O=C(Oc1c(CN2CCOCC2)cc(Cl)c2cccnc12)c1ccc(F)cc1 the results were Epigenetic derep inconclusive, Vif-A3G inh 2.5% and Vif-APOBEC3F blk 2.9%.
`CCOc1ccccc1C(=O)N1CCC(c2nc3ccccc3o2)CC1` gave Epigenetic derep -1.6%, Vif-A3G inh 3.3% and Vif-APOBEC3F blk 1.4%.
`CC(C)(C)n1ncc2c(=O)n(Cc3ccc(OC(F)(F)F)cc3)cnc21` gave Vif-A3G inh -0.6%.
Screening CC(=O)C1=C(c2ccccc2)N(C(C)=O)n2c(nnc2C2CCCCC2)S1 returned Epigenetic derep 7.0%, Vif-A3G inh 11.1% and Vif-APOBEC3F blk 1.1%.
`O=C(O)C#CC(=O)O` gave Vif-A3G inh -2.6%.
c1cc2c(cc1C1=NNC(=NC3CC3)SC1)OCCO2 was read as Epigenetic derep 28.2µM*, Vif-A3G inh -3.1% and Vif-APOBEC3F blk inconclusive.
For Fc1ccc2nc3[nH]c4ccccc4c3nc2c1 the results were Epigenetic derep -1.4%, Vif-A3G inh 1.41µM* and Vif-APOBEC3F blk inconclusive.
For COc1cc2c(NC3CCN(C)CC3)nc(N3CCCN(C)CC3)nc2cc1OCCCC(C)C the results were Vif-A3G inh 3.6%.
For Cc1cc(O)ccc1N/C=C1\CCCC1=O the results were Epigenetic derep 5.1%, Vif-A3G inh -6.8% and Vif-APOBEC3F blk -11.2%.
`COC(=O)c1cc(=O)c(O)c2c(O)c(O)ccc2c1` gave Epigenetic derep 0.3%.
`O=C(Nc1ccc(Br)cc1F)N1CC=C(c2c[nH]c3ccccc23)CC1` gave Epigenetic derep inconclusive, Vif-A3G inh inconclusive and Vif-APOBEC3F blk -24.1%.
Screening COc1ccc(CN(CC(=O)NC2CCCC2)C(=O)CCC(=O)Nc2nc(C)cs2)cc1 returned Vif-A3G inh 2.3% and Vif-APOBEC3F blk -4.5%.
`O=C(Nc1ccc(Cl)cc1)Nc1ccon1` gave Vif-A3G inh 20µM* and Vif-APOBEC3F blk 1.0%.
Cc1cc2oc3ccc(NCCCn4ccnc4)cc3c(=O)c2cc1C was read as Vif-A3G inh inconclusive and Vif-APOBEC3F blk 22.4µM*.
COc1ccc(S(=O)(=O)NCc2ccc3c(c2)CCN3C(=O)c2ccc(C)cc2)cc1Cl was read as Epigenetic derep 9.2%, Vif-A3G inh 2.8% and Vif-APOBEC3F blk -7.7%.
For CSCCC(=O)Nc1nc(-c2ccccn2)cs1 the results were Epigenetic derep 0.0%, Vif-A3G inh 2.4% and Vif-APOBEC3F blk -30.6%.
For CCNc1ccc(Br)cc(C(=O)/C=C/c2ccccc2Cl)c1=O the results were Vif-A3G inh 10µM* and Vif-APOBEC3F blk inconclusive.
`COc1cc(OC)c(OC)cc1/C=C/c1ccc2ccccc2[n+]1C` gave Vif-A3G inh 3.6%.
Screening COC(=O)C1(C(=O)OC)CC2=CCC3C(=O)N(c4ccccc4)C(=O)C3C2Cc2ccccc2[C@@H]1C[N+](=O)[O-] (some centres undefined) returned Epigenetic derep 0.0%.
For CSc1ncc2c(n1)-c1ccccc1N(Cc1ccccc1C)S2(=O)=O the results were Epigenetic derep -2.0%, Vif-A3G inh -4.6% and Vif-APOBEC3F blk -16.7%.
Screening O=C1N=C(N2CCOCC2)S/C1=C/c1ccc(-c2ccc(F)cc2)o1 returned Epigenetic derep 1.1%, Vif-A3G inh 10.2% and Vif-APOBEC3F blk inconclusive.
Screening CCc1ccc(C(=O)c2cn(CC(=O)Nc3cc(F)ccc3F)c3nc(C)ccc3c2=O)cc1 returned Epigenetic derep 20µM*, Vif-A3G inh inconclusive and Vif-APOBEC3F blk -7.4%.
For Cc1ccc(NC(=O)c2ccc(NCC3CCCO3)c([N+](=O)[O-])c2)cc1Cl (centres undefined) the results were Epigenetic derep inconclusive, Vif-A3G inh -26.2% and Vif-APOBEC3F blk 11.2µM*.
COc1ccc2nc(SCC(=O)N3CC(=O)Nc4ccccc43)c(C#N)cc2c1 was read as Epigenetic derep inconclusive, Vif-A3G inh 10µM* and Vif-APOBEC3F blk 22.4µM*.
For Cc1cc2oc3ccc(NCCCN4CCOCC4)cc3c(=O)c2cc1C the results were Vif-A3G inh -1.2% and Vif-APOBEC3F blk -8.9%.
COc1ccc(NC(=O)c2sc3nc(C)cc(C)c3c2N)cc1 was read as Vif-A3G inh -12.4% and Vif-APOBEC3F blk -4.5%.
For Cc1ccc([N+](=O)[O-])cc1N/C=C1\CCCCC1=O the results were Epigenetic derep 3.55µM*, Vif-A3G inh 0.1% and Vif-APOBEC3F blk inconclusive.
For O=C(Nc1cccc(Cl)c1)c1ccc(NCCCN2CCOCC2)c([N+](=O)[O-])c1 the results were Epigenetic derep 0.9%, Vif-A3G inh 0.7% and Vif-APOBEC3F blk -14.2%.
Screening COc1ccc(C(=O)Oc2c(CN3CCOCC3)cc(Cl)c3cccnc23)cc1 returned Epigenetic derep 7.08µM*, Vif-A3G inh -12.4% and Vif-APOBEC3F blk -0.3%.
`CC(C)(C)n1ncc2c(=O)n(Cc3ccc(C#N)cc3)cnc21` gave Vif-A3G inh 0.3%.
Screening CCc1ccccc1NC(=O)c1nc2nc(C)cc(C(F)F)n2n1 returned Epigenetic derep -0.1%, Vif-A3G inh -2.7% and Vif-APOBEC3F blk -8.0%.
Screening CNc1ccc(/C=C2\C=Cc3ccccc32)cc1Br returned Vif-A3G inh -24.9%.
Screening C[C@@H]1[C@H](c2ccccc2)OCCS(=O)(=O)N1Cc1ccccc1Br returned Vif-A3G inh -0.8%.
`CCCCC1=CC2=C(OC(C)=O)C(=O)C(C)(OC(=O)CCC(=O)OC)C(=O)C2=CO1` (centres undefined) gave Epigenetic derep 0.0%.
`Cc1cc(C)c2nc(SCC(=O)N3CC(=O)Nc4ccccc43)c(C#N)cc2c1` gave Epigenetic derep 10µM*, Vif-A3G inh inconclusive and Vif-APOBEC3F blk inconclusive.

Compound activity (PubChem)
